Test results as given in PubChem BioAssay (Tox21).
Records with an inconclusive call do not appear. Entries that show only a call come without a potency. The source made the active and inactive calls. Unless noted, calls come from the whole dose curve.

Legend:
[1] = Nuclear factor erythroid 2-related factor 2/antioxidant responsive element (Nrf2/ARE) small molecule agonists: qHTS cell viability counter screen in human keratinocytes (AID 1919968; active = well fitted curve in the direction sought with a large enough effect in the repeat runs; an effect the other way counts as inactive or inconclusive; note: nearly all actives have a fitted effect of over 55% in size; note: potency is the fitted concentration of half-maximal effect)
Procedure, shortened: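 Viability counter-screen: KeratinoSens reporter cells, DMSO-delivered compounds, 23 h at 37 C, CellTiter-Fluor fluorescence.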

[2] = Nuclear factor erythroid 2-related factor 2/antioxidant responsive element (Nrf2/ARE) small molecule agonists: luciferase reporter gene qHTS assay in human keratinocytes (AID 1919969); note: nearly all actives have a fitted effect of over 35% in size; note: potency is the fitted concentration of half-maximal effect
[3] = target: Gonadotropin-releasing hormone receptor (Homo sapiens) (UniProt P30968); assay: Human gonadotropin-releasing hormone receptor (GnRHR) small molecule agonists, calcium flux assay in GnRHR-HEK293 cells (AID 1920063); note: nearly all actives have a fitted effect of over 35% in size
Gonadotropin-releasing hormone receptor (Homo sapiens), sequence (P30968 whole entry, looked up): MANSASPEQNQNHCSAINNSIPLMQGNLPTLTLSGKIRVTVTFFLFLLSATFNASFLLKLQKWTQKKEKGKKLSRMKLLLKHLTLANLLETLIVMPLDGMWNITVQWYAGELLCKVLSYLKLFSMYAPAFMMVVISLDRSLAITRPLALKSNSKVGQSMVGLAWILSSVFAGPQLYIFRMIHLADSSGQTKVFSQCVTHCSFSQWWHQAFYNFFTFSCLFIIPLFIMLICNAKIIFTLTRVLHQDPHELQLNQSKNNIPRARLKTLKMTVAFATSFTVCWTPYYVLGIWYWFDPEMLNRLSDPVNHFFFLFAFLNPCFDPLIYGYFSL
Procedure, shortened: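 Tox21-format agonist screen using human GnRHR-expressing HEK293 cells and a fluorescent calcium dye; kinetic 3-min fluorescence reading after compound addition, 15-point concentration series run in triplicate.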

[4] = target: KiSS-1 receptor (Homo sapiens) (UniProt Q969F8); assay: Human kisspeptin (KISS1R) small molecule agonists, calcium flux assay in KISS1R-HEK293 cells (AID 1920064; active = well fitted curve in the direction sought with a large enough effect in the repeat runs; an effect the other way counts as inactive or inconclusive)
KiSS-1 receptor (Homo sapiens), sequence (Q969F8 whole entry, looked up): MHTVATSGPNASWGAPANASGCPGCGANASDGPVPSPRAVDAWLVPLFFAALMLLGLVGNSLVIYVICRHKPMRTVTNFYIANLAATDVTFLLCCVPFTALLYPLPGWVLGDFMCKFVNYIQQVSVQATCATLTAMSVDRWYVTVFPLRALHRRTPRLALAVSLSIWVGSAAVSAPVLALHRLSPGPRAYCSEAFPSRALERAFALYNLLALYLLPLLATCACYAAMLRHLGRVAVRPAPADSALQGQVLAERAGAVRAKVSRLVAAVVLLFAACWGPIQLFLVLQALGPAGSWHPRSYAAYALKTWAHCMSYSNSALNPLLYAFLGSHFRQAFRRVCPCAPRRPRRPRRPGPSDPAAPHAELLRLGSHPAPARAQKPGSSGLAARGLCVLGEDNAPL
Procedure, shortened: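 Intracellular calcium mobilization in KISS1R-HEK293 cells was recorded by fluorescence (Ex/Em 480/540) for 3 min following compound addition to cells pre-loaded 1 h with calcium dye.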

[5] = G protein-coupled receptor (GPCR) small molecule agonists, calcium flux assay: HEK293 wild type cell line counter screen (AID 1920065)
Procedure, shortened: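 In this agonist-mode screen, ATP is the positive control and DMSO the vehicle. Cells grow 18 h before a 1 h dye incubation at 37 C; signal is taken at Ex/Em 480/540 over 3 min.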

[6] = p53 small molecule agonists, cell-based qHTS assay with human liver microsomes (AID 1963577);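 note: p53 response element beta-lactamase reporter cells with liver microsomes plus NADPH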
Procedure, shortened: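 16 h, 37 C exposure of p53RE-bla cells to compounds with human liver microsomes and NADPH (0.5 mg/mL final each); detection via LiveBLAzer mixture, 2 h dark at room temperature.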

[7] = p53 small molecule agonists, cell-based qHTS assay with rat liver microsomes (AID 1963578)
Procedure, shortened: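 With rat liver microsomes and NADPH present (0.5 mg/mL final each), p53RE-bla cells are treated with compound for 16 h at 37 C. LiveBLAzer detection mixture is then applied for 2 h at room temperature in the dark.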

[8] = p53 small molecule agonists, cell-based qHTS assay with human liver microsomes: qHTS cell viability counter screen (AID 1963579); note: nearly all actives have a fitted effect of over 45% in size
Procedure, shortened: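 In this multiplexed counter screen, the reporter plates were subsequently treated with CellTiter-Glo so that cell viability, reflected by luminescence, could be recorded for p53RE-bla cells dosed 16 h with compounds under microsomal activation (HLM and NADPH).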

[9] = p53 small molecule agonists, cell-based qHTS assay with rat liver microsomes: qHTS cell viability counter screen (AID 1963580); note: nearly all actives have a fitted effect of over 45% in size
Procedure, shortened: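 HCT-116 p53RE-bla, 4,000 cells/well, 5 h pre-incubation; cpd + rat liver microsomes 0.5 mg/mL + NADPH 0.5 mg/mL (final); 16 h, 37 C; CellTiter-Glo, 30 min RT; luminescence.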

[10] = p53 small molecule agonists, cell-based qHTS assay: qHTS cell viability counter screen (AID 1963581); note: nearly all actives have a fitted effect of over 45% in size
Procedure, shortened: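 Compounds are pinned onto HCT-116 p53RE-bla cells and left 16 h at 37 C. Following the reporter FRET read, ATP is quantified by CellTiter-Glo luminescence after 30 min at room temperature.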

[11] = p53 small molecule agonists, cell-based qHTS assay (AID 1963582; active = well fitted activation curve with a large enough effect in the signal ratio in the repeat runs, not every such curve was filed as active; the % refers to the signal ratio)
Procedure, shortened: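 Agonist activity was scored from beta-lactamase FRET fluorescence in p53RE-bla cells treated 16 h at 37 C with compounds in DMSO, substrate incubation being 2 h at room temperature.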

[12] = target: 5-hydroxytryptamine receptor 2A (Homo sapiens) (UniProt P28223); assay: 5-hydroxytryptamine receptor 2A (HTR2A) small molecule antagonists, cell-based qHTS assay (AID 1963586); note: nearly all actives have a fitted effect of over 45% in size; note: potency is the fitted concentration of half-maximal effect
5-hydroxytryptamine receptor 2A (Homo sapiens), sequence (P28223 whole entry, looked up): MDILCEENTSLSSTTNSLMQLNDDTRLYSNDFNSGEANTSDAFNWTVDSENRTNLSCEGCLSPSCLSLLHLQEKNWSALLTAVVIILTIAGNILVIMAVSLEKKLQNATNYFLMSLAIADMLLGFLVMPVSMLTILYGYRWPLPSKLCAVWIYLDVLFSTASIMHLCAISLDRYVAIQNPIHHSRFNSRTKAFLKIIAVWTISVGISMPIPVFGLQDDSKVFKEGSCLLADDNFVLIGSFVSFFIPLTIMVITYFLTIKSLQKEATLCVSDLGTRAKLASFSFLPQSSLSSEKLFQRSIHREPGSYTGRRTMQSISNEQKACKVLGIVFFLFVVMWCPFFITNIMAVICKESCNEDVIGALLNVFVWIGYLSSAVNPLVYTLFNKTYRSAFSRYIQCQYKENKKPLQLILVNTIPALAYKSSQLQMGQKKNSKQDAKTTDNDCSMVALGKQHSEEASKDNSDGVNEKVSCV
Procedure, shortened: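 Antagonist-mode intracellular calcium assay: DOI (4 nM) added after 5 min compound pre-incubation at room temperature to dye-loaded HTR2A-CHO cells. Fluorescence followed for 3 min, sampled every second.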

[13] = target: Muscarinic acetylcholine receptor M1 (Homo sapiens) (UniProt P11229); assay: Cholinergic receptor muscarinic 1 (CHRM1) small molecule antagonists, cell-based qHTS assay (AID 1963588); note: nearly all actives have a fitted effect of over 40% in size; note: potency is the fitted concentration of half-maximal effect
Muscarinic acetylcholine receptor M1 (Homo sapiens), sequence (P11229 whole entry, looked up): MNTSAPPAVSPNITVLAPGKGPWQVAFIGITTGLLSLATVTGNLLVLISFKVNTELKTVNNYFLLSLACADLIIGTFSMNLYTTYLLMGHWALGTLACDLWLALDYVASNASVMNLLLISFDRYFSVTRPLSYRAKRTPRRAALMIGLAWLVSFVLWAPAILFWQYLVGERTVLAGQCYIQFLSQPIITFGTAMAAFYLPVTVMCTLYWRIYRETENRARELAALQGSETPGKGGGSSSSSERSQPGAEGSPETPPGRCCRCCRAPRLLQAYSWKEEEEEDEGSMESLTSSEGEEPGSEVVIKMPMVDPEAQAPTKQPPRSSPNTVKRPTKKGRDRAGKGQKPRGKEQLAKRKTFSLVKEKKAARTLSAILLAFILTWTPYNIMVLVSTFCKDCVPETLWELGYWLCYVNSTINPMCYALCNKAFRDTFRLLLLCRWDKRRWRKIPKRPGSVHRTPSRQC
Procedure, shortened: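 CHRM1-CHO calcium-flux assay, antagonist mode. Cells were seeded 18 h, dye-loaded 1 h at 37 C and given compound for 5 min at RT, then acetylcholine was added at 50nM. FDSS fluorescence was read 3 min; 15 concentrations, three runs.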

[14] = target: Muscarinic acetylcholine receptor M1 (Homo sapiens) (UniProt P11229); assay: Cholinergic receptor muscarinic 1 (CHRM1) small molecule agonists, cell-based qHTS assay (AID 1963589); note: nearly all actives have a fitted effect of over 35% in size
Procedure, shortened: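 Stable CHRM1-CHO cells (human receptor) were incubated 18 h, dye-loaded for 1 h at 37 C and exposed to test compounds for agonist activity, with calcium-dependent fluorescence followed kinetically.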

[15] = cAMP Responsive Elements (CRE) small molecule agonists, cell-based qHTS assay (AID 1963590)
Procedure, shortened: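 FRET-based beta-lactamase readout (LiveBLAzer B/G, 2 h RT) quantified CRE activation in HEK 293T CRE-bla cells after 3 h treatment with DMSO-dissolved compounds.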

[16] = cAMP Responsive Elements (CRE) small molecule antagonists, cell-based qHTS assay (AID 1963591; active = well fitted inhibition curve with a large enough effect in the signal ratio in the repeat runs, not every such curve was filed as active; the % refers to the signal ratio)
Procedure, shortened: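 qHTS in CRE-bla HEK 293T cells: compound in DMSO, then 0.25 uM NKH477 (final), 3 h at 37 °C/5% CO2; beta-lactamase FRET read-out after 2 h substrate incubation.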

[17] = target: Beta-2 adrenergic receptor (Homo sapiens) (UniProt P07550); assay: Adrenergic beta2 receptor (ADRB2) small molecule antagonists, cell-based qHTS assay (AID 1963592); note: series mostly up to about 92 µM; nearly all actives have a fitted effect of over 50% in size
Beta-2 adrenergic receptor (Homo sapiens), sequence (P07550 whole entry, looked up): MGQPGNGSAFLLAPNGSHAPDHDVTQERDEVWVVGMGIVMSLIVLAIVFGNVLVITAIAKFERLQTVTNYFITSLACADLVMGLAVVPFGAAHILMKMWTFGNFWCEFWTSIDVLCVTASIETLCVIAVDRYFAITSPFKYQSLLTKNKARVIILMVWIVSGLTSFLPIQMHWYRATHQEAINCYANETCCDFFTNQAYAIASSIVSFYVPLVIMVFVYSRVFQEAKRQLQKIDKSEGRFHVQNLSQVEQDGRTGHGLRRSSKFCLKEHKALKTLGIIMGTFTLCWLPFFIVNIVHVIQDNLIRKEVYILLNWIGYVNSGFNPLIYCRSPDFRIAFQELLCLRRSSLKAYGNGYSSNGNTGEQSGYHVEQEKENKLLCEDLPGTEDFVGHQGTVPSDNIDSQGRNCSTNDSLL
Procedure, shortened: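 Cells (CHO, stable ADRB2 overexpression) incubated 18-20hr at 37C; compounds added from DMSO; agonist mix (1nM isoproterenol, 100uM IBMX, 25uM Ro-20-1724) added; 0.5hr RT; d2-cAMP and anti-cAMP-cryptate added; 1hr RT; 665/615 nm read.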

[18] = target: D(2) dopamine receptor (Homo sapiens) (UniProt P14416); assay: Dopamine D2 receptor (DRD2) small molecule agonists, cell-based qHTS assay (AID 1963594); note: nearly all actives have a fitted effect of over 35% in size
D(2) dopamine receptor (Homo sapiens), sequence (P14416 whole entry, looked up): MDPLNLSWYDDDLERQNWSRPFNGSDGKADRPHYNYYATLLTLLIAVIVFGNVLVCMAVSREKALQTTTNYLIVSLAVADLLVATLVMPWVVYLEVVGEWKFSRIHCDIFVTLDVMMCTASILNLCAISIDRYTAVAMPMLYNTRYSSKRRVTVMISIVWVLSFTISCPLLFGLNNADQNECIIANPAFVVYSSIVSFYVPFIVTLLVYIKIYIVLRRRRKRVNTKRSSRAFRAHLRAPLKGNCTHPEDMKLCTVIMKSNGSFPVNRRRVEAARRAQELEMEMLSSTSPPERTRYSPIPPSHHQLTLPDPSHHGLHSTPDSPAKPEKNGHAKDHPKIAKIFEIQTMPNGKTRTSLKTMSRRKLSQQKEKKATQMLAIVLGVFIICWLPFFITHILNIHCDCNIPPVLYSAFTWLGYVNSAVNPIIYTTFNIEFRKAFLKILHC
Procedure, shortened: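 cAMP accumulation in DRD2-HEK293 cells measured by HTRF after 1 h detection; compounds added 10 min before NKH477 (200nM […]) forskolin-analogue stimulation, 30 min at room temperature, with Ro20-1724 present at 0.1 mM final.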

[19] = target: D(2) dopamine receptor (Homo sapiens) (UniProt P14416); assay: Dopamine D2 receptor (DRD2) small molecule antagonists, cell-based qHTS assay (AID 1963595; active = well fitted inhibition curve with a large enough effect in the signal ratio in the repeat runs, with a control signal flat; the % refers to the signal ratio; note: potency is the fitted concentration of half-maximal effect)
Procedure, shortened: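 HTRF cAMP read-out at 665 and 620 nm emission (340 nm excitation). Antagonist mode: compounds were tested against 12 nM quinpirole in DRD2-HEK293 cells, with 200 nM NKH477 raising cAMP and 0.1 mM Ro20-1724 blocking its breakdown.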

[20] = target: 5-hydroxytryptamine receptor 2A (Homo sapiens) (UniProt P28223); assay: 5-hydroxytryptamine receptor 2A (HTR2A) small molecule agonists, cell-based qHTS assay (AID 1963587); note: nearly all actives have a fitted effect of over 30% in size
Procedure, shortened: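 Kinetic calcium-flux fluorescence (2 min, 1 sec intervals) after compound addition in agonist mode. HTR2A-CHO cells were cultured 18 h, then dye-loaded 1 h at 37 C.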

| SMILES | Potency [1] | Potency [2] | Potency [3] | Potency [4] | Potency [5] | Potency [6] | Potency [7] | Potency [8] | Potency [9] | Potency [10] | Potency [11] | Potency [12] | Potency [13] | Potency [14] | Potency [15] | Potency [16] | Potency [17] | Potency [18] | Potency [19] | Potency [20] |
| --- | --- | --- | --- | --- | --- | --- | --- | --- | --- | --- | --- | --- | --- | --- | --- | --- | --- | --- | --- | --- |
| CCOC(=O)C(Cl)C(C)=O (stereo not given) | inactive | inactive | inactive | inactive | inactive | inactive | inactive | inactive | inactive | inactive | inactive | inactive | 4.26 µM (active) | inactive | inactive | inactive | inactive | inactive | inactive |  |
| C=C1C[C@@H]2[C@H](CC[C@]3(C)C(=O)CC[C@@H]23)[C@@]2(C)C=CC(=O)C=C12 | inactive | 29.8 µM (active) | inactive | inactive | inactive | inactive | inactive | inactive | inactive | inactive | inactive | inactive | inactive | inactive |  |  |  | inactive | inactive | inactive |
| CN(C)CCc1c[nH]c2ccc(O)cc12 | inactive | 67 µM (active) | inactive | inactive | inactive | inactive | inactive | inactive | inactive | inactive | inactive | inactive | inactive | inactive | inactive | inactive |  |  |  |  |
| COC(=O)N(C(=O)N1CO[C@@]2(C(=O)OC)Cc3cc(Cl)ccc3C2=N1)c1ccc(OC(F)(F)F)cc1 | inactive | inactive | inactive | inactive | inactive | inactive | inactive | inactive | inactive | inactive | inactive | inactive | inactive | inactive |  |  |  | inactive | inactive | inactive |
| O=C(CCCN1CCC(n2c(=O)[nH]c3ccccc32)CC1)c1ccc(F)cc1 | inactive | inactive | inactive | inactive | inactive | inactive | inactive | inactive | inactive | inactive | inactive | 1.83 µM (active) | 2.05 µM (active) | inactive | inactive |  |  | inactive | 0.0422 µM (active) |  |
| O=C(NC(=O)c1c(F)cccc1F)Nc1cc(Cl)c(F)c(Cl)c1F | inactive | inactive | inactive | inactive | inactive | inactive | inactive | inactive | inactive | inactive | inactive | inactive | inactive | inactive | inactive |  | inactive | inactive | inactive |  |
| COc1cc(C[C@@H](C)N)c(OC)cc1Br | inactive | inactive | inactive | inactive | inactive | inactive | inactive | inactive | inactive | inactive | inactive | inactive | 17.2 µM (active) | inactive | inactive | inactive |  |  | inactive |  |
| CCC[CH2][Sn]([CH2]CCC)([O]C(C)=O)[O]C(C)=O | 0.219 µM (active) | 0.0978 µM (active) | inactive | inactive | inactive | inactive | inactive | inactive | inactive | inactive | inactive | inactive | inactive | inactive |  | inactive | inactive |  | inactive | inactive |
| CN/C(=N\[N+](=O)[O-])NCc1cnc(Cl)s1 | inactive | inactive | inactive | inactive | inactive | inactive | inactive | inactive | inactive | inactive | inactive | inactive | inactive | inactive | inactive |  |  | inactive | inactive | inactive |
| CCCC[P+](CC)(CCCC)CCCC (tested in a mixture with another compound) | inactive | inactive | inactive | inactive | inactive | inactive | inactive | inactive | inactive | inactive | inactive | inactive | inactive | inactive |  | inactive | inactive | inactive |  | inactive |
| CCCCS(=O)(=O)Cl | inactive | inactive | inactive | inactive | inactive | inactive | inactive | inactive | inactive | inactive | inactive | inactive | inactive |  |  | inactive |  | inactive | inactive | inactive |
| CC(CC(C#N)(c1ccccc1)c1ccccc1)N(C)C (stereo not given) | inactive | inactive | inactive | inactive | inactive | inactive | inactive | inactive | inactive | inactive | inactive |  | 0.0105 µM (active) | inactive | inactive | inactive | inactive | inactive | inactive | inactive |
| CCC(OC(C)=O)C(CC(C)NC)(c1ccccc1)c1ccccc1 (stereo not given) | 54.9 µM (active) | inactive | inactive | inactive | inactive | inactive | inactive | inactive | inactive | inactive | inactive | inactive |  | inactive |  |  | inactive | inactive | inactive |  |
| COC(=O)C(c1ccccc1)C1CCCCN1 (stereo not given) | inactive | inactive | inactive | inactive | inactive | inactive | inactive | inactive | inactive | inactive | inactive | inactive | 26.6 µM (active) | inactive | inactive | inactive |  | inactive | inactive |  |
